This is an account of results in PubChem BioAssay AID463173 (ICCB-Longwood Screening Facility, Harvard Medical School, 2010).

About 4,300 (8.3%) of roughly 52,000 compounds were called active. Cut-off read from the data, not from the text of the source: active = survival mostly below about 52% (no sharp cut-off); inactive = mostly above about 56%. The entries come from a sample that favours actives as a whole.

The test system of the test is DeltatarO mutant. The test can be described thus: growth inhibition of S. aureus wild type versus tarO mutant, primary screen, teichoic acid synthesis inhibitors, RN4220, OD600 (AID 463173). Conditions: OD600, 18 h, hits give low values, screened at 18.75 µg/mL (by protocol).
`Cc1ccc(NC(=O)c2oc3ccc(S(=O)(=O)N4CCCCC4)cc3c2C)c(C)c1`: the survival was 79% (inactive).

Regarding `COc1cc(NC(=O)CSc2nc(-c3ccc(C(C)C)cc3)no2)cc(OC)c1`, the survival was 91% (inactive).

For `O=C(NCCc1ccc(Cl)cc1)c1ccc2c(c1)N(Cc1ccc(Cl)cc1)C(=O)CS2`, the survival is 50% (inactive).

As to `O=C(O)c1ccccc1SC1CC(=O)N(Cc2ccccc2)C1=O` (configuration not stated), the survival is 81% (inactive).

Take `Cc1ccccc1OCc1nnc(SCC(=O)N(Cc2ccccc2)C(C)(C)C)o1`: the survival is 59% (active).

`CC(Oc1ccccc1)C(=O)Nc1ccc(OCc2cc(=O)n3ccsc3n2)cc1` (configuration not stated): the survival was 76% (inactive).

As for `O=C(NCCc1ccccc1)c1ccc2c(c1)N(Cc1c(F)cccc1Cl)C(=O)CS2`, the survival was 54% (inactive).

On to `CCN(CCCNC(=O)c1cc2cc3ccc(OC)cc3nc2s1)c1cccc(C)c1`, for which the survival is 83% (inactive).

For the compound `CCC(c1nnnn1CCOC)N(Cc1cc2ccc(OC)cc2[nH]c1=O)C1CCCC1` (configuration not stated), the survival was 92% (inactive).

As to `COc1ccccc1-c1cc(C(=O)N2CCN(c3ccccc3)CC2)no1`, the survival is -15% (active).

Regarding `CCN(CC)Cc1ccc(C(=O)O)o1`, the survival was 97% (inactive).

Regarding `Cc1cc(O)c(C(c2ccccc2)N2CCN(c3ccc(F)cc3)CC2)c(=O)n1Cc1ccco1` (configuration not stated), the survival is 67% (inactive).

Take `Cc1ccc(Cl)cc1NC(=O)Cn1c(=O)oc2cc(S(=O)(=O)N3CCCC3)ccc21`: the survival is 81% (inactive).

Regarding `Cc1ccc(C)c(NC(=O)C(=O)NCCc2csc3nc(-c4ccccc4C)nn23)c1`, the survival is 109% (inactive).

`COC(=O)c1cccc2c1NC(c1cccnc1)C1CC=CC21` (configuration not stated): the survival was 101% (inactive).

As to `Cc1[nH]n(-c2ccccc2)c(=O)c1/C=N/NC(=O)c1ccccc1`, the survival was 50% (inactive).

Consider `COc1ccc(C2C(C(=O)Nc3ccccc3)=C(C)Nc3c(C(=O)Nc4ccccc4)cnn32)cc1` (configuration not stated), for which the survival is 126% (inactive).

On to `CCNc1nc(NCC)nc(N(C#N)CC)n1`, for which the survival was 62% (inactive).

On to `O=C(Nc1ccc2c(c1)N(C1CCCC1)C(=O)c1ccccc1S2)c1ccc(F)cc1`, for which the survival is 66% (inactive).

For `Cc1ccc(N2C(=O)c3n[nH]c(C)c3C2c2ccccc2Cl)cc1` (configuration not stated), the survival is 120% (inactive).

With `COc1cc(NC(=O)CSc2nc3nc(C)c(Cc4ccccc4)c(C)n3n2)cc(OC)c1`, the survival is 112% (inactive).

For `COc1ccc(C2(C(=O)N3CCCC3)CCCC2)cc1OC`, the survival was 89% (inactive).

As to `CCN(C(=O)Cn1nnc2sc3c(c2c1=O)CCC(C(C)(C)C)C3)c1cccc(C)c1` (configuration not stated), the survival is 78% (inactive).

Turning to `CCc1cc(=O)[nH]c(SCc2nc(-c3ccccc3C)no2)n1`, the survival was 84% (inactive).

Regarding `CCOc1ccc(NC(=O)c2oc3ccccc3c2NC(=O)C(C)(C)C)cc1`, the survival is 38% (active).

For `CSc1ncc(C(=O)N2CCN(c3cccc(Cl)c3)CC2)c(C)n1`, the survival was 0% (active).

Regarding `COc1ccc(S(=O)(=O)N2CCN(Cc3ccc4c(c3)OCO4)CC2)cc1OC`, the survival is 43% (active).

As to `O=C(CN1C(=O)C2(SCC(=O)N2c2ccc(F)c(F)c2)c2ccccc21)Nc1ccccc1F` (configuration not stated), the survival is 94% (inactive).

In the case of `CC(=O)c1ccc(N2CCN(S(=O)(=O)c3c(C)nc4sc(C)cn4c3=O)CC2)cc1`, the survival was 75% (inactive).

As to `COc1c(Cl)cc(Cl)cc1C(=O)Nc1cccc2cccnc12`, the survival is 143% (inactive).

As for `Cc1ccccc1OCC(=O)N(Cc1ccc(C(C)C)cc1)C1CCS(=O)(=O)C1` (configuration not stated), the survival is 31% (active).

Take `COc1ccc(S(=O)(=O)n2nc(C)c(S(=O)(=O)N3CCCCCC3)c2C)cc1OC`: the survival is 6% (active).

For the compound `COc1ccc(OCCn2c(C3CC(=O)N(c4ccc(F)cc4)C3)nc3ccccc32)cc1` (configuration not stated), the survival was 59% (active).

As for `CN(CC(=O)Nc1cccc(C#N)c1)S(=O)(=O)c1cc2c(cc1Cl)NC(=O)CO2`, the survival was 109% (inactive).

With `Cn1cc(C(=O)NCc2ccccc2)c(=O)c2cc(S(=O)(=O)N3CCCCCC3)ccc21`, the survival is 118% (inactive).

In the case of `Oc1cccc(-c2nc(-c3cccs3)c(-c3cccs3)[nH]2)c1`, the survival is 4% (active).

Take `CC(C)Sc1oc(-c2cccs2)nc1S(=O)(=O)c1ccc(Cl)cc1`: the survival is 66% (inactive).

`CC(C)c1ccc(NC(=O)c2cnn3c(C(F)F)cc(-c4ccccc4)nc23)cc1`: the survival is 65% (inactive).

On to `CCn1cc2nc(SCc3cc(C)ccc3C)n(Cc3ccc(C)cc3)c(=O)c2n1`, for which the survival was 69% (inactive).

Consider `COc1cccc(C2CC(=O)Nc3c2c(=O)n(C)c2ncnn32)c1OC` (configuration not stated), for which the survival is 166% (inactive).

As for `CCN(CC)CCCNC(=O)Cn1ncc2c3ccccc3n(Cc3ccccc3)c2c1=O`, the survival was 95% (inactive).

For the compound `Cc1cc(C)nc(-n2nc(C)c3c2N(Cc2ccccc2C)C(=O)CC3c2ccc(Cl)cc2)n1` (configuration not stated), the survival was 72% (inactive).

Turning to `O=C(Nc1cc(-c2nc3cc(Cl)ccc3o2)ccc1Cl)c1cc([N+](=O)[O-])ccc1N1CCOCC1`, the survival is 50% (inactive).

Regarding `Cc1ccc(-c2nnc(Nc3ccc(C(N)=O)cc3)c3ccccc23)cc1S(=O)(=O)N1CCCCC1`, the survival was 128% (inactive).

As for `Cc1cc(NC(=O)c2ccc(NC(=O)C(C)C)cc2)no1`, the survival was 72% (active).

Take `COc1ccccc1CNS(=O)(=O)c1cc(Br)cc2c1N(C(=O)C1CC1)CC2`: the survival is 58% (inactive).

Regarding `Cc1ccc(Cn2c(=O)n(CCc3ccc(Cl)cc3)c(=O)c3ccccc32)cc1`, the survival is 42% (active).

Regarding `CCCC(=O)Nc1cccc(-c2nc3ncccc3o2)c1`, the survival is 66% (inactive).

As for `COc1ccc(NC(=O)Cn2c(=O)n(CCc3ccccc3)c(=O)c3sc4ccccc4c32)cc1`, the survival is 76% (inactive).

`Cc1ccc(C2Nc3ccccc3-n3c(-c4ccccc4)c4c(=O)n(C)c(=O)n(C)c4c32)cc1` (configuration not stated): the survival is 41% (active).

For the compound `Cc1ccc(-c2cc3c(n2-c2ccc(C)cc2)CC(C)(C)CC3=O)cc1`, the survival was 74% (inactive).

`Cc1cccc(N2CCN(C(=O)c3ccc(CS(=O)c4cccc(Cl)c4)o3)CC2)c1C` (configuration not stated): the survival is 51% (active).

Consider `Cc1ccc(OCCSc2nnc(-c3cccs3)o2)cc1`, for which the survival was 53% (inactive).

Regarding `COc1cc(CN2CCc3nc(N4CCN(c5ccccc5F)CC4)ncc3C2)ccc1OC(C)C`, the survival is 118% (inactive).

Regarding `COc1ccc(C(C)=O)cc1CSc1nc(Nc2ccc(F)c(F)c2)c2ccccc2n1`, the survival was 25% (active).

With `CCOC(=O)c1cc(S(=O)(=O)Nc2cc(OC)ccc2OC)[nH]n1`, the survival was 119% (inactive).

For the compound `O=[N+]([O-])c1ccc(C(c2sc3nc(-c4ccco4)nn3c2O)N2CCN(Cc3ccccc3)CC2)cc1` (configuration not stated), the survival is 79% (inactive).

For `Cc1ccc(NC(=O)C(C)Sc2n[nH]c(-c3ccccc3O)n2)cc1` (configuration not stated), the survival is 23% (active).

Regarding `Cc1cccc(OCCSc2nc3ccccc3n2CC(=O)N2CCCCC2)c1C`, the survival was 28% (active).

With `CS(=O)(=O)Nc1ccccc1C(=O)O`, the survival is 81% (inactive).

On to `CCN(CC)CCCNC(=O)c1cn(CC)c2ccc(S(=O)(=O)N3CCC(C)CC3)cc2c1=O`, for which the survival is 105% (inactive).

On to `Cc1ccc(C(=O)Nc2nnc(S(=O)(=O)N3CCCc4ccccc43)s2)cc1`, for which the survival is 39% (active).

Take `CCCCN(CCCNC(=O)CN1N=C(c2ccc(C)cc2)CCC1=O)c1ccccc1`: the survival was 92% (inactive).

Regarding `CC(C)c1nnc(N2C(=O)c3oc4ccccc4c(=O)c3C2c2cccc(O)c2)s1` (configuration not stated), the survival is 62% (inactive).

As for `CC(C)(C)c1ccc(C(=O)Nc2ccc(-c3nc4ccccc4o3)c(O)c2)cc1`, the survival is 69% (inactive).

Take `CCN(CC)c1ccc2cc(C(=O)Nc3ccc(NC(C)=O)cc3)c(=O)oc2c1`: the survival is 94% (inactive).

As to `O=C1c2[nH]nc(-c3ccccc3O)c2C(c2cccc(Cl)c2)N1Cc1cccnc1` (configuration not stated), the survival was 65% (inactive).

`CCc1ccc(NC(=O)Cn2c(=O)n(Cc3ccco3)c(=O)c3cccnc32)cc1`: the survival is 82% (inactive).

With `COc1ccc(NC(=O)CSc2nccn2Cc2ccco2)cc1OC`, the survival was 73% (inactive).

In the case of `COc1cccc(OC)c1C(=O)NCCc1sc(-c2cccc(F)c2)nc1C`, the survival is 69% (inactive).

`Cc1nc(SCC(=O)OCN2C(=O)c3ccccc3C2=O)n[nH]1`: the survival is 80% (inactive).

In the case of `COC(=O)c1cccc(CN2C(=O)SC(Nc3ccc(Cl)cc3)C2=O)c1` (configuration not stated), the survival is 42% (inactive).

Regarding `CCOc1ccccc1-n1nnc(-c2nc(-c3ccccc3C)no2)c1C`, the survival is 96% (inactive).

Take `COc1cccc(NC(=O)N(Cc2cn(C)c3ccccc23)C2CCCCCC2)c1`: the survival is -13% (active).

In the case of `OCCn1nnnc1-c1ccccc1`, the survival is 85% (inactive).

Turning to `CN(C)S(=O)(=O)c1ccc(NC(=O)CNCc2ccco2)cc1`, the survival was 97% (inactive).

With `Cc1ccccc1-c1nc2cc(NC(=O)Cc3ccc(Cl)cc3)ccc2o1`, the survival is 66% (inactive).

As for `Cc1ccc(COc2ccc3oc(-c4ccccc4)c(C(=O)O)c3c2)cc1`, the survival is 34% (active).

With `COc1ccc(C2C=C(c3ccccc3)Nc3nc(NC(=O)/C=C/c4ccccc4OC)nn32)cc1` (configuration not stated), the survival is 52% (active).

`CCCN(C(=O)c1cc2c(=O)n(CC)c3ccccc3c2s1)c1ccccc1F`: the survival is 64% (inactive).

Consider `Cc1ccc(CN(C(=O)COc2ccc([N+](=O)[O-])cc2)c2ccccn2)cc1`, for which the survival was 49% (inactive).

As for `CC(C)c1ccc(OC(=O)c2cc(-c3ccccc3)on2)cc1`, the survival is 109% (inactive).

For the compound `O=C(Cc1ccccc1)N=Nc1c(O)[nH]c2ccccc12`, the survival is 91% (inactive).

In the case of `CN1C(=O)N(C)C2(CC1(C)C)CC(C)(C)N(C)C(=O)N2C`, the survival was 102% (inactive).

As to `CN(Cc1ccccc1)S(=O)(=O)c1nnc(NC(=O)c2ccccc2Cl)s1`, the survival was 29% (active).

In the case of `CCOC(=O)C1=C(CN(CC)Cc2ccccc2)NC(=O)NC1c1ccc(OC)cc1` (configuration not stated), the survival was 65% (inactive).

On to `Cc1ccc(-n2nc(CO)c(C(=O)NCCO)n2)cc1`, for which the survival is 82% (inactive).

`O=C(Nc1cccc(F)c1F)C1CCN(c2ncccn2)CC1`: the survival was 62% (inactive).

Regarding `CCOC(=O)c1c(NC(=O)COc2cccc(C)c2C)sc2c1CCC(CC)C2` (configuration not stated), the survival is 59% (inactive).

For the compound `Fc1ccc(Nc2nc(SCc3cccc(Cl)c3)nc3ccccc23)cc1`, the survival is 70% (inactive).

As for `CCOC(=O)c1ccc(Nc2cc(-c3ccccc3)nc(C)n2)cc1`, the survival is 50% (inactive).

As to `CN(C)c1ccc(CNC(=O)CN2CCSc3ccc(S(=O)(=O)N(C)C)cc32)cc1`, the survival was 66% (inactive).

For the compound `CN(C)c1ccc(CNC(=O)CCCN2C(=O)c3cccnc3Oc3ccc(Cl)cc32)cc1`, the survival is 81% (inactive).

As to `CCN1c2ccccc2-n2cccc2C12CCN(C(=O)Nc1ccccc1Br)CC2`, the survival was 91% (inactive).

Turning to `COc1ccc(-c2cc(C(F)F)n3ncc(C(=O)Nc4cc(C)on4)c3n2)cc1`, the survival was 85% (inactive).

In the case of `CN(c1ccc(Cl)cc1)S(=O)(=O)c1nnc(NC(=O)c2ccco2)s1`, the survival is 62% (inactive).

Turning to `COc1ccc(-c2cc3nc(N)cc(=O)n3[nH]2)cc1`, the survival was 148% (inactive).
